Laboratory results: the supplement of paper PMC10849652
About 7,900 targets were measured; listed, in parts, are those with a hit and a random draw of the rest. About 0.6% of all pairs of compound and target were hits. Values without a mark were called inactive.

Columns and labels:
Assay in all cases: log2 fold change, soluble protein after heating vs DMSO (PISA); higher = thermal stabilisation; K562 cells, 10 uM, 30 min; active = over 0.2 and 3.5 SD of the protein, either way, in both replicates (recomputed)
erlotinib = compound: C#Cc1cccc(Nc2ncnc3cc(OCCOC)c(OCCOC)cc23)c1 [erlotinib]
How it was run: (§1)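 For each measurement, 10 μM compound was applied for 30 min to K562 cells at 2×10^6 cells/mL. Aliquots were heated for 3 min across 48°C-58°C, pooled, and extracted in PBS with 0.5% NP-40 at 4°C; the supernatant after 21,000xg for 90 min was soluble protein. This was quantified by TMTpro 16plex LC-MS/MS with channel sums equalised, and thermal stability was reported relative to control samples from duplicates, on a log2 fold-change scale.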

[1] = compound: C/C(=N\NC(=O)C1=CC(=CC=C1)S(=O)(=O)N2CCOCC2)/C3=C(C=CC(=C3)Cl)O
How it was run: as §1

[2] = compound: C1=CC(=C(C=C1Cl)C2=NC3=NC=CN=C3C(=N2)NC4=CC=NC=C4)F
How it was run: as §1

[3] = compound: C1=CC(=CC=C1C2=NC3=C(N2)C=C(C=C3)C(=O)N)OC4=CC=C(C=C4)Cl
How it was run: as §1

[4] = compound: C1=CC2=C(C=CC(=C2)/C=C\3/C(=O)NC(=NCC4=CC=CS4)S3)N=C1
How it was run: as §1

[5] = compound: C1=CC2=NC=CN=C2C=C1/C=C/3\C(=O)NC(=O)S3
How it was run: as §1

[6] = compound: C1=CC=C(C=C1)C2=NC(=C(N2)C3=CC=NC=C3)C4=CC(=C(C=C4)Cl)O
How it was run: as §1

[7] = compound: C1=CC=C2C(=C1)C3=NNC4=CC=CC(=C43)C2=O
How it was run: as §1

[8] = compound: C1CCN(C1)C(=O)NC2=CC=CC(=C2)NC3=NC=C(C(=N3)NCCC4=CN=CN4)Br
How it was run: as §1

[9] = compound: C1CN(CCC1(CC2=CC=C(C=C2)Cl)N)C3=NC=NC4=C3C=CN4
How it was run: as §1

ibrutinib = compound: C=CC(=O)N1CCC[C@@H](n2nc(-c3ccc(Oc4ccccc4)cc3)c3c(N)ncnc32)C1 [ibrutinib]
How it was run: as §1

[10] = compound: CC(=O)c1cnc2ccc(-c3cc(Cl)c(O)c(Cl)c3)nc2c1N[C@H]1CC[C@H](CN(C)C)CC1
How it was run: as §1

ralimetinib = compound: CC(C)(C)Cn1c(N)nc2ccc(-c3[nH]c(C(C)(C)C)nc3-c3ccc(F)cc3)nc21 [ralimetinib]
How it was run: as §1

[11] = compound: CC(C)(O)CC(=O)NCCn1ccc2ncnc(Nc3ccc(Oc4cccc(C(F)(F)F)c4)c(Cl)c3)c21
How it was run: as §1

[12] = compound: CC(C)C1=C2N=C(C=C(N2N=C1)NCC3=CC=CC=C3)NCCCCCCN
How it was run: as §1

[13] = compound: CC(C)C[C@@H](C=O)NC(=O)[C@H](CC(C)C)NC(=O)[C@H](CC(C)C)NC(=O)OCc1ccccc1
How it was run: as §1

[14] = compound: CC1=C(C(CC(=O)N1)C2=CC=C(C=C2)C(F)(F)F)C(=O)NC3=C(C=C4C(=C3)C=NN4)F
How it was run: as §1

[15] = compound: CC1=C(C2=C(C=C1)C(=O)C3=CC=CC=C3N2CCCN)C
How it was run: as §1

IRAK-1-4 Inhibitor I = compound: C1COCCN1CCN2C3=CC=CC=C3N=C2NC(=O)C4=CC(=CC=C4)[N+](=O)[O-] [IRAK-1-4 Inhibitor I]
How it was run: as §1

pinometostat = compound: CC(C)N(C[C@H]1O[C@@H](n2cnc3c(N)ncnc32)[C@H](O)[C@@H]1O)[C@H]1C[C@@H](CCc2nc3cc(C(C)(C)C)ccc3[nH]2)C1 [pinometostat]
How it was run: as §1

UniProt P24666, sequence (P24666 whole entry, looked up): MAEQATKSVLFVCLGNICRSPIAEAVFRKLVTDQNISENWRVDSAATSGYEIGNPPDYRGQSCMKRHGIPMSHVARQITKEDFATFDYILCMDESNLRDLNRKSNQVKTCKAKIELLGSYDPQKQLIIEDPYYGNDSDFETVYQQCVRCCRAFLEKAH
UniProt P55008, sequence (P55008 whole entry, looked up): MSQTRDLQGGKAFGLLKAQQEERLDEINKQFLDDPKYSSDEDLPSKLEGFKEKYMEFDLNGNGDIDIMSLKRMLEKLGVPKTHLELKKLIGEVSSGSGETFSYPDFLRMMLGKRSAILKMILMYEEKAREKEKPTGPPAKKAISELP
UniProt Q9NWX5, sequence (Q9NWX5 whole entry, looked up): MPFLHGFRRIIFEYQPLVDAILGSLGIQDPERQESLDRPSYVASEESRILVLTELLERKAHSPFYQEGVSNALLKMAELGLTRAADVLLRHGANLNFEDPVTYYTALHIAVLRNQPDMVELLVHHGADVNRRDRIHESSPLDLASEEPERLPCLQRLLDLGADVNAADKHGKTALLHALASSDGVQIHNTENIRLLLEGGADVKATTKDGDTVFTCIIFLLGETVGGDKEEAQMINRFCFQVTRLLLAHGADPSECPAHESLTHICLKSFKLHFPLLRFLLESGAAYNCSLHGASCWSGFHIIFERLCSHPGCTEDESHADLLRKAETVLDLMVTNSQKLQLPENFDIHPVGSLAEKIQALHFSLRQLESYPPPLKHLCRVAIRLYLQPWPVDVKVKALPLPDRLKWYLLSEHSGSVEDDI
UniProt P00966, sequence (P00966 whole entry, looked up): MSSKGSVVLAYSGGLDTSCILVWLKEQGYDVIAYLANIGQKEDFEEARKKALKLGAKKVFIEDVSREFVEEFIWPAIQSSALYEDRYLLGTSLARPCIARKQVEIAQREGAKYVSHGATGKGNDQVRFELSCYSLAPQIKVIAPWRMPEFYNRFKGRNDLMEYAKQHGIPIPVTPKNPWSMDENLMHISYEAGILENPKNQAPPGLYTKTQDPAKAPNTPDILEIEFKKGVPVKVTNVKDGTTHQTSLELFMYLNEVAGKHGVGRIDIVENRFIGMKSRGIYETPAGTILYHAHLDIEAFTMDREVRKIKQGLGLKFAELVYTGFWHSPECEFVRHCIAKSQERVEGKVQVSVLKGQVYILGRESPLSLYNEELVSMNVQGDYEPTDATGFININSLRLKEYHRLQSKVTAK
UniProt Q06481, sequence (Q06481 whole entry, looked up): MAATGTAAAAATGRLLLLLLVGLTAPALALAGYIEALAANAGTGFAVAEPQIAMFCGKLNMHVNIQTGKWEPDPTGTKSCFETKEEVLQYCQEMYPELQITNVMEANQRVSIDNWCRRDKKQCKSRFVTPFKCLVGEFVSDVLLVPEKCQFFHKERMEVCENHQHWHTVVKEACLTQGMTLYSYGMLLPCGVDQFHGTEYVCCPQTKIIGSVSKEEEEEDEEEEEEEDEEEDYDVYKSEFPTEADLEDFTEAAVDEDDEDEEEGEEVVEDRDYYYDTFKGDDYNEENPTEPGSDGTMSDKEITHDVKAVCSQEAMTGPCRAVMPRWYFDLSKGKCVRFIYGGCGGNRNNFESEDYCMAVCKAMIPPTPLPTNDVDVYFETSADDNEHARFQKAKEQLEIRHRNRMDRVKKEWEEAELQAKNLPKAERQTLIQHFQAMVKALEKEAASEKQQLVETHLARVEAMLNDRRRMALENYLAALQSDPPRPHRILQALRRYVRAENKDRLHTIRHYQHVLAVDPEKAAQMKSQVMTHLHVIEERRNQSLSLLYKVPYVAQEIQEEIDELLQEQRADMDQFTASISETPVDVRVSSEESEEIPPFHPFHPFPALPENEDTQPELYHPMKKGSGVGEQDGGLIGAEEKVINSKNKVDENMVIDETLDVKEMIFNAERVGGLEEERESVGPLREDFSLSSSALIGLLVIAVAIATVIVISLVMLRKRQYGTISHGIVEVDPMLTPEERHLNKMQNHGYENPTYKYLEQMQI
UniProt P15056, sequence (P15056 whole entry, looked up): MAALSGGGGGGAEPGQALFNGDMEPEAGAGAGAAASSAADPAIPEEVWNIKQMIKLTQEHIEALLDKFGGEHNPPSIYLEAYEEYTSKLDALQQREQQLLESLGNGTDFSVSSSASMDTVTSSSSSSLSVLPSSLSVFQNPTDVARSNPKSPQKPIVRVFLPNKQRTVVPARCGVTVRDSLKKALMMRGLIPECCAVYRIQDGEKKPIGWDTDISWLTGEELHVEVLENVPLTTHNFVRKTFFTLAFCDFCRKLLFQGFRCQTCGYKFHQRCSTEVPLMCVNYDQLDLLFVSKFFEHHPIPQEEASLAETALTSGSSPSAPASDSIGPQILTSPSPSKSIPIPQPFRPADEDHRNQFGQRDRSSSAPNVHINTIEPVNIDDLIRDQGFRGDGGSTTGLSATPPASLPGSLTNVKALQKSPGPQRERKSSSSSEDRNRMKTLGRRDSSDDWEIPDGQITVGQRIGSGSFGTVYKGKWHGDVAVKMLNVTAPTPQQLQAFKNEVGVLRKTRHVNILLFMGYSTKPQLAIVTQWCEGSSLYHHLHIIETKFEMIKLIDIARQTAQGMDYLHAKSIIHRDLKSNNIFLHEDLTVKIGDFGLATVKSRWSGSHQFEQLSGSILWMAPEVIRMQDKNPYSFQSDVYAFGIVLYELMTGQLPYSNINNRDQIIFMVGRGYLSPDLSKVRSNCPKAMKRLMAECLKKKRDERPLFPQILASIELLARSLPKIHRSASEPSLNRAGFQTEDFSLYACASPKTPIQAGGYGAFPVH
UniProt P55196, sequence (P55196 whole entry, looked up): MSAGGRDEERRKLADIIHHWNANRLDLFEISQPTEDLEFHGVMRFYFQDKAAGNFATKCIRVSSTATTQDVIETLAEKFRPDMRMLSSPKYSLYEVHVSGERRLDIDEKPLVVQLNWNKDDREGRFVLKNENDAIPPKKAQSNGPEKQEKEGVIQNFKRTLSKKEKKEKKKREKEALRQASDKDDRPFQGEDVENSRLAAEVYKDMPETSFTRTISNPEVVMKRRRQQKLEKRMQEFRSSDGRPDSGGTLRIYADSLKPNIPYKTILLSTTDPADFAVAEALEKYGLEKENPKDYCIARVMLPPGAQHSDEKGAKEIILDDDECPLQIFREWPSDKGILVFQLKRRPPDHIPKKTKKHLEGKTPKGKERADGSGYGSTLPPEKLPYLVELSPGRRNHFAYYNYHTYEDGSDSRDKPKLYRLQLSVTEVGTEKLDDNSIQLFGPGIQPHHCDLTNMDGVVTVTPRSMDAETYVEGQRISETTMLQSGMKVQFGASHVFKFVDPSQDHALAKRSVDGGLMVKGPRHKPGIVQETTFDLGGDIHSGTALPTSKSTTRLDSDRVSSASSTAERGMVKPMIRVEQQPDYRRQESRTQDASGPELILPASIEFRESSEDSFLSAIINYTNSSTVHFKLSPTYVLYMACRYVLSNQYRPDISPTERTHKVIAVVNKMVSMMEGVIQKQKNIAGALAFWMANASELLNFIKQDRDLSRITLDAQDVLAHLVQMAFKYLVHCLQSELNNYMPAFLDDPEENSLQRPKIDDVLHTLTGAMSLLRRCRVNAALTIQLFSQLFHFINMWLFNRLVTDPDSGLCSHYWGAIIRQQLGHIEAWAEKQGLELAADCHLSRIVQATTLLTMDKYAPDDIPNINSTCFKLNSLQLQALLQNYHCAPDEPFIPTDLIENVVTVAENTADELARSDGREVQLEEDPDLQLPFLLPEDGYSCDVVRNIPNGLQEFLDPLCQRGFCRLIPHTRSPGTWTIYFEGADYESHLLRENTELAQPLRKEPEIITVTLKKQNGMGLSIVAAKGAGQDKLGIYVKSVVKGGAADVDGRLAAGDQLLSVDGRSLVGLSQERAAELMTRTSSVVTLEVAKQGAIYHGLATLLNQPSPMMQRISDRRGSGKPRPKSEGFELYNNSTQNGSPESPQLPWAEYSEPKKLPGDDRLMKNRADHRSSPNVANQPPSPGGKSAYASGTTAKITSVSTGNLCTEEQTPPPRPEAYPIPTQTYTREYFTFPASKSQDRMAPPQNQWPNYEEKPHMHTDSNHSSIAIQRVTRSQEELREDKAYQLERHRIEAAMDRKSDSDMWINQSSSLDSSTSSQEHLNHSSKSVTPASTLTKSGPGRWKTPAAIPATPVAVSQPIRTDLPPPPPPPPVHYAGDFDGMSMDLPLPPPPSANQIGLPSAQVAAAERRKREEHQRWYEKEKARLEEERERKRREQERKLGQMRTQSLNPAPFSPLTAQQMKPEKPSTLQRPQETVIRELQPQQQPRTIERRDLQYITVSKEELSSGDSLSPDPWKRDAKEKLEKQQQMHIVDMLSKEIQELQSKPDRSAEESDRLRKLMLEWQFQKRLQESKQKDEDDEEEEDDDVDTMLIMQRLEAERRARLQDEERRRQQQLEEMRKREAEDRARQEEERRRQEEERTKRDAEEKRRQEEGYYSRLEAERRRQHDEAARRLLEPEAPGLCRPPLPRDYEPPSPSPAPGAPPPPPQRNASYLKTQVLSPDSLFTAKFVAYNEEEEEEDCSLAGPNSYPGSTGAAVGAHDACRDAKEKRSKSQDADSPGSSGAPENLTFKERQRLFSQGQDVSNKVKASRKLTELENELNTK
UniProt P49189, sequence (P49189 whole entry, looked up): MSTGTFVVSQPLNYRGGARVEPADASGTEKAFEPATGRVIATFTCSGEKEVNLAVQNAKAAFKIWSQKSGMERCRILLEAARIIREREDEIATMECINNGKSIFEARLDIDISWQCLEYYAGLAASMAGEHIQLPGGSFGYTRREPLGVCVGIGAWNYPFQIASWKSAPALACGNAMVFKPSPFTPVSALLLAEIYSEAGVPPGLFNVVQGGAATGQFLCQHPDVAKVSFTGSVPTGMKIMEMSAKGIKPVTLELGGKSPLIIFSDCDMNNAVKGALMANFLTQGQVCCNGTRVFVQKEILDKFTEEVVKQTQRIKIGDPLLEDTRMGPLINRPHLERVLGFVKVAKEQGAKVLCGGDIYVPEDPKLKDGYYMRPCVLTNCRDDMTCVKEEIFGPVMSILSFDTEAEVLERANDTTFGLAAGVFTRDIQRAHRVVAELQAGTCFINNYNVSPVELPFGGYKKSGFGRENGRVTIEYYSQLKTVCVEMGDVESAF

Target	log2 fold change (erlotinib)	log2 fold change [1]	log2 fold change [2]	log2 fold change [3]	log2 fold change [4]	log2 fold change [5]	log2 fold change [6]	log2 fold change [7]	log2 fold change [8]	log2 fold change [9]	log2 fold change (ibrutinib)	log2 fold change [10]	log2 fold change (ralimetinib)	log2 fold change [11]	log2 fold change [12]	log2 fold change [13]	log2 fold change [14]	log2 fold change [15]	log2 fold change (IRAK-1-4 Inhibitor I)	log2 fold change (pinometostat)
BRD4 (UniProt O60885)	-0.151	0.078	0.054	0.003	0.025	-0.003	0.213	-0.002	-0.121	-0.117	-0.018	-0.254	-0.174	-0.011	0.094	-0.035	0.047	0.101		
ALKBH4 (UniProt Q9NXW9)	0.067	0.084	0.018	0.078	0.106	-0.129	0.032	-0.006	-0.074	0.091	-0.126	-0.07	0.017	-0.12	-0.086	-0.033		-0.11	0.009	-0.065
AFDN isoform 1 (UniProt P55196)	-0.008	0.072	0.002	-0.003	-0.136	-0.018	-0.082	-0.005			-0.015	-0.102	-0.12	-0.048	-0.001	0.002			-0.046	-0.072
ARFGEF1 (UniProt Q9Y6D6)	0.016	0.025	0.03	-0.03	0.016	0.015	0.101	0.051	-0.013	0.043	-0.061	0.036	0.132	-0.018	0.051	-0.019	-0.065	0.07	0.016	0.001
ACP1 (UniProt P24666)	0.149	0.06	0.035	-0.066	0.224	-0.059		0.109	-0.001	-0.015	-0.073	-0.083		-0.238	-0.071		-0.055	-0.087	-0.027	0.107
AIF1 (UniProt P55008)	0.155	-0.02	0.09	0.08	-0.051	0.093	0.058	-0.126			0.012	0.028	-0.112	0.035	-0.033	0.07				
APPL1 (UniProt Q9UKG1)	-0.049	0.162	0.055	0.012	0.055	0.016	0.038	-0.029	0.014	0.003	-0.067	-0.074	-0.024	0.037	0.006	0.069	-0.15	-0.011	0.016	0.059
ASB6 (UniProt Q9NWX5)	-0.024	-0.603 (active)	-0.263	-0.067	0.184	-0.084	0.101	-0.032			-0.108	0.039	0.343	-0.274	-0.055	0.069	0.059		0.106	-0.031
BRAF (UniProt P15056)	0.031	0.057	0.034	0.007	0.08	-0.012		-0.054	-0.088	0.024	0.002		0.019		-0.044	-0.031	0.003	0.056	-0.025	0.047
ALDH9A1 (UniProt P49189)	0.131	0.021	0.035	-0.077	-0.023	0.013	-0.103	0.043	0.035	0.045	-0.008	-0.024	-0.077	0	-0.27	0.185	-0.056	-0.035		
APLP2 (UniProt Q06481)	0.003	0.009	-0.023	-0.034	0.023	0.004	0.044	-0.03	-0.047	-0.002	-0.005	-0.004	0.086	0.133	0.167	0.062	-0.017	-0.225	-0.073	0
ASS1 (UniProt P00966)	0.059	0.301 (active)	-0.05	0.008	-0.003	0.036	0.012	0.118	0.103	-0.037	0.05	-0.155	-0.022	-0.064	-0.122	0.006	-0.071	-0.021		
ABCA3 (UniProt Q99758)	0.011	0.087	0.002	0.057	-0.027	-0.056	0.01	0.031	0.094	-0.034	-0.051	-0.005	-0.096	-0.096	-0.007	-0.017		0.054	-0.012	0.203
BTBD6 (UniProt Q96KE9)	0.407	-0.706 (active)	0.165	-0.188	0.016	-0.057	0.3	0.081	-0.19	0.185	0.136	0.145	0.201	-0.008	0.296	0.025	0.068	0.005		
ATRN (UniProt O75882)	0.006	0.037	-0.113	-0.148	0.098	0.04		-0.166	-0.052	0.018	0.083	0.012		-0.02	0.033		-0.08	0.044	-0.084	0.079
BRD8 isoform 2 (UniProt Q9H0E9)	0.157	0.016	0.029	0.082	0.035	0.055	-0.152	-0.044	-0.027	0.021	0	0.036	-0.103	0.021	-0.003	0.093		-0.071	0.028	0.01
ACP2 (UniProt P11117)	0.031	0.004	0.061	0.019	0.019	-0.01	0.022	-0.022	-0.003	0.045	0.033	-0.012	-0.012	-0.03	-0.205	-0.026	0.02	-0.006	0.047	0.027
